# IL1B secr inh – qHTS for Inhibitors of Inflammasome Signaling: IL-1-beta AlphaLISA Primary Screen; THP-1 LPS/ATP IL-1B secretion, AlphaLISA, 16 h; hits give low values; activity change, % at 57.5 µM; 360,000 compounds, 4.7% hits; in the data active = activity change below about -50%; inconclusive = mostly about -30% to -49%
#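 Secreted IL-1B measured by AlphaLISA bead assay after 16 h compound exposure of THP-1 cells; compounds (final up to 57.5 uM) added 1 h before LPS (250 ng/mL) and ATP (1.25 mM) stimulation; lower signal means less secretion.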
# TDP1 cell CPT – qHTS for Inhibitors of human tyrosyl-DNA phosphodiesterase 1 (TDP1): qHTS in cells in presence of CPT. chicken DT40 Tdp1-/-;hTDP1 cells + 20 nM CPT, ATP luminescence, 48 h. Potency, µM (top dose mostly 46.2 µM), without a hit: top-dose activity change, negative = growth inhibition, hits mostly inhibitors. 420,000 compounds, 12% hits; note: potency is the fitted concentration of half-maximal effect; nearly all actives have a fitted effect of over 55% in size
#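 Cell growth measured by CellTiter-Glo luminescence after a minimum 48 h, 37 C compound exposure with 20 nM CPT in Tdp1-knockout DT40 cells stably expressing hTDP1, seeded 400/well; qHTS titration format.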
# DT40 TDP1 no CPT – qHTS for Inhibitors of human tyrosyl-DNA phosphodiesterase 1 (TDP1): qHTS in cells in absence of CPT; DT40 Tdp1-/- hTDP1 cells, no CPT, ATP luminescence, 48 h; Potency, µM (doses to about 46.2 µM), for the others: at the top dose activity change, negative = growth inhibition, usual class: inhibitors; 420,000 compounds, 15% hits; note: potency is the fitted concentration of half-maximal effect; nearly all actives have a fitted effect of over 55% in size
#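 Readout: luminescence from CellTiter-Glo after 30 min in the dark at RT. Cells: DT40 Tdp1-/- with stable hTDP1, 400/well. Exposure: compounds alone, ≥48 hr, 37 °C.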
# HT1080 IDH1KD tx – qHTS for induction of synthetic lethality in tumor cells producing 2HG: qHTS for the HT-1080-IDH1KD cell line; HT-1080 IDH1 knockdown viability, ATP luminescence, 48 h; Potency, µM (doses to about 46.1 µM), for the others: top-dose activity, negative = toxicity, usual class: cytotoxic; 360,000 compounds, 2% hits;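 note: potency is the fitted concentration of half-maximal effect; 0% = DMSO wells and -100% = cell-free medium wells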
#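 IDH1KD HT-1080 cells, 750/well, RPMI + 5% FBS; compound pinned after 2 h settling; 48 h, 37 °C; CellTiter-Glo luminescence; % activity normalised to DMSO and no-cell wells; curves fitted, classed by r2 and efficacy.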
# ELG1 repair inh – qHTS screen for small molecules that inhibit ELG1-dependent DNA repair in human embryonic kidney (HEK293T) cells expressing luciferase-tagged ELG1; AID 504467, 2011; HEK293T ELG1-luciferase reporter, luminescence, 16 h; DNA damage induced by 5-fluorouridine; Potency, µM (series often up to 46.1 µM), for inactives: top-dose activity change, negative = inhibition, usual class: inhibitors; 330,000 compounds, 2.3% hits; note: potency is the fitted concentration of half-maximal effect; nearly all actives have a fitted effect of over 55% in size
#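 Overnight (16 hr) co-exposure of 2,000 cells/well to 5-fluorouridine and compound at 37 °C preceded detection. Luciferase was quantified via ONE-Glo luminescence; loss of signal denotes inhibition.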
# HT1080-NT tox – qHTS for induction of synthetic lethality in tumor cells producing 2HG: qHTS for the HT-1080-NT fibrosarcoma cell line; HT-1080-NT fibrosarcoma viability, CellTiter-Glo ATP luminescence, 48 h; Potency, µM (highest dose often 46.1 µM), for the others: top-dose activity, negative = less viability, most hits filed as cytotoxic; 360,000 compounds, 1.6% hits;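 note: NT is the 2HG producing partner of a matched IDH1 knockdown line; potency is the fitted concentration of half-maximal effect; 0% = DMSO-treated cells and -100% = media-only wells without cells; nearly all actives have a fitted effect of over 55% in size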
#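 HT-1080-NT; 750 cells/well; 5% FBS RPMI; 48 h compound, 37 degrees C; CellTiter-Glo luminescence; curve fitting and curve-class assignment.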
# The depositor's hits bear a star; i = inactive; ? = inconclusive; · = no result given; [ ] = dose if it differs, or a comment. Most compounds without a hit are left out; they make up all but 19% or so of the library. Unless noted, calls come from the whole dose curve; as a rule, active = well fitted curve in the direction sought with a large enough effect; inconclusive = small, poorly fitted or top-dose-only effect, or another doubt; inactive = no such curve, though single readings can be large; an effect the other way counts as inactive or inconclusive. Unless noted, % is set by controls: 0 for no effect and ±100 for the full control effect.
SMILES,IL1B secr inh,TDP1 cell CPT,DT40 TDP1 no CPT,HT1080 IDH1KD tx,ELG1 repair inh,HT1080-NT tox
COc1ccc2nc(NC(=O)c3ccccc3F)sc2c1,8,-24%,?,-13%,?,-10%
Cc1cccc(NC(=O)c2ccc(OCc3c(C)noc3C)cc2)c1C,-6,?,?,-19%,-25%,-6%
CCN1C(=O)C(=O)N(CC(=O)c2cc(C)n(C3CC3)c2C)C1=O,-13,-7%,-20%,2%,?,-2%
CC1(C)Cc2c(cnn2-c2ccccc2)C(NC(=O)CCCn2cncn2)C1 (centres undefined),i,?,-1%,-15%,15%,-8%
CCOC(=O)c1cnc2ccc(C)cc2c1Nc1ccc(OCc2ccccc2Cl)cc1,·,?,23µM*,·,·,·
CCn1c(CCC(=O)O)nc2cc(S(=O)(=O)N(C)C)ccc21,26,-5%,-7%,7%,4%,3%
Cc1ccc(-c2nc(CNC(=O)c3ccco3)cs2)cc1,-21,?,?,-8%,?,-8%
Cc1ccc(Cl)cc1N1CCN(C(=O)Cn2ncn3cccc3c2=O)CC1,8,21µM*,?,-8%,-12%,-20%
OC(COc1ccc(Cl)cc1)CN1CCC(Cc2ccccc2)CC1 (centres undefined),·,?,?,?,5%,?
COCC(=O)N1CCC2(CCN(Cc3ccccc3)CC2)CC1,·,-2%,0%,·,·,·
CSc1nc(N(C)NC(=O)c2ccccc2)c2ccccc2n1,41,0.58µM*,0.52µM*,0.58µM*,8%,0.58µM*
CC(NC(=O)CN(C)CC(=O)Nc1ccc(Cl)c(C(F)(F)F)c1)c1ccccc1 (centres undefined),-16,21µM*,23µM*,1%,?,2%
Cc1ccc2nc(NC(=O)C3CCN(S(=O)(=O)c4cnc[nH]4)CC3)sc2c1,-19,?,16µM*,-7%,?,-4%
COc1cccc(CNC(=O)CCn2c(=O)c3cccn3c3ccc(F)cc32)c1OC,·,?,23µM*,·,·,·
O=C(Cn1c(=O)n(Cc2ccco2)c(=O)c2c3c(sc21)CCCCC3)Nc1ccccc1,-1,-7%,?,1%,-20%,1%
Cc1cccc(-n2ncc3c2CCCC3NC(=O)C2(C(N)=O)CC2)c1C (centres undefined),12,10µM*,?,?,-3%,-14%
O=S(=O)(Nc1ccc2c(c1)nc1n2CCOC1)c1ccc(Cl)cc1,24,?,13µM*,0%,-9%,5%
O=C(c1cc(-c2ccccc2)nc2ccccc12)N1CCCc2ccccc21,-5,?,23µM*,-11%,18µM*,-3%
COc1cc(NC(=O)c2cc3nc(-c4ccc(C)cc4)cc(C(F)(F)F)n3n2)cc(OC)c1OC,·,?,7.3µM*,·,·,·
Cc1ccc2cc(CN(CCN(C)C)C(=O)Nc3ccc(Cl)cc3)c(=O)[nH]c2c1,·,?,16µM*,-2%,4%,?
CCC1CN(Cc2c(C)nc3sccn23)Cc2cc(OC)ccc2O1 (centres undefined),·,-3%[9.04 µM],-6%,·,·,·
Cc1cccc(-n2ncc3c2CCCC3NC(=O)C2=CC(=O)CC(C)(C)O2)c1C (centres undefined),i,4.6µM*,8.2µM*,-18%,?,?
Cc1cc(C)cc(NC(=O)Nc2c(Br)cnn2C)c1,-10,-17%,?,9%,-3%,24%
N#Cc1ccc(CN2CCC3(CC2)CCN(C(=O)c2ccco2)CC3)cc1,·,1%,?,·,·,·
COc1ccccc1NC(=O)C(C)NC(c1ccccc1)c1ccccc1 (centres undefined),3,?,?,1%,-14%,3%
SMILES,IL1B secr inh,TDP1 cell CPT,DT40 TDP1 no CPT,HT1080 IDH1KD tx,ELG1 repair inh,HT1080-NT tox
CC(C)(CO)CNC(=O)CCc1nnc(-c2ccc(-c3ccccc3)cc2)o1,-7,?,21µM*,-11%,?,11%
O=C(NC1CCCC1)c1ccc2c(c1)N(Cc1ccc(F)cc1)CCS2,-14,?,?,0%,-17%,-19%
COc1cccc(/C=C/C(=O)OCC(=O)Nc2cccc(S(=O)(=O)NC3=NCCCCC3)c2)c1,?,0%,4%,1%,-1%,2%
O=C(NN=C1CCCCCC1)c1cccs1,25,15%,21%,17%,?,13%
COCCCn1c(=N)c(C(=O)NC2CCCCC2)cc2c(=O)n3cc(C)ccc3nc21,·,-27%,?,·,·,·
Cc1ccc(-n2c(SCC(N)=O)nc3c(oc4ccccc43)c2=O)cc1,47,?,18µM*,-13%,1%,-20%
Cc1cc(-c2ccc(C(C)C)c(S(=O)(=O)N3CCOc4ccccc43)c2)on1,-16,?,18µM*,-22%,?,-9%
Fc1ccc(/C=C/c2nccc3ccccc23)cc1,·,7.1µM*,14µM*,·,·,·
CCOc1ccc(OCc2cccc(C(=O)Nc3ccc(CN4CCCCC4)cc3)c2)cc1,-100*,8.2µM*,21µM*,?,?,15µM*
CC(=O)OCC(=O)[C@]1(O)C(OC(C)=O)CC2C3CCC4=CC(=O)C=C[C@@]4(C)[C@]3(F)C(O)C[C@]21C (some centres undefined),·,-4%,-8%,·,·,·
Cc1cccc(NC(=O)c2ccc(C(=O)Nc3cccc(C)c3)nc2)c1,43,2.6µM*,16µM*,21µM*,2%,?
CCOc1ccc(NC(=O)CCS(=O)(=O)c2cc3c4c(c2)CCN4C(=O)CC3)cc1,·,-1%,-6%,·,·,·
